HT1080 IDH1KD tx: toxicity to HT-1080 IDH1 knockdown cells (counter line); Potency, µM (titrated, usually from 46.1 µM), without a hit: at the top dose activity, negative = toxicity, most hits filed as cytotoxic; HT-1080 IDH1 knockdown viability, ATP luminescence, 48 h; 360,000 compounds, 2% hits; AID 686971;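 note: 0% = DMSO wells and -100% = cell-free medium wells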
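Luminescent ATP read-out (CellTiter-Glo, 10 min at room temperature) after 48 h compound exposure at 37 °C gave viability of IDH1-knockdown HT-1080 cells. Activity was normalised to DMSO and cell-free wells, then fitted as concentration-response curves.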
KB-3-1 cytotox: kills parental KB-3-1 adenocarcinoma cells | 400,000 compounds, 1.4% hits | Potency, µM (series often up to 46.1 µM), usual class: cytotoxic | KB-3-1 viability, CellTiter-Glo ATP luminescence, 72 h | AID 1347075; note: nearly all actives have a fitted effect of over 60% in size
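Cytotoxicity measured as CellTiter-Glo luminescence after 72 h at 37 C. Compound titrations were pinned onto drug-naive KB-3-1 parental adenocarcinoma cells grown in DMEM with 10% FBS, and normalized data fitted to concentration-response curves.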
TDP1 cell CPT: growth inhibition of DT40 Tdp1-/-;hTDP1 cells with camptothecin (screen for TDP1 inhibitors); Potency, µM (highest dose often 46.2 µM), for the others: at the highest dose activity change, negative = growth inhibition, usual class: inhibitors; 420,000 compounds, 12% hits; chicken DT40 Tdp1-/-;hTDP1 cells + 20 nM CPT, ATP luminescence, 48 h; note: nearly all actives have a fitted effect of over 55% in size
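Chicken DT40 Tdp1-/- cells complemented with human TDP1, 400 cells/well, exposed to compounds plus 20 nM camptothecin for at least 48 h at 37 C; viability read as ATP content by CellTiter-Glo luminescence.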
HT1080NT lethal: kills 2HG-producing HT-1080-NT fibrosarcoma cells. HT-1080-NT fibrosarcoma viability, CellTiter-Glo ATP luminescence, 48 h. Potency, µM (doses to about 46.1 µM), inactives show at the top dose activity, negative = less viability, actives largely listed as cytotoxic. 360,000 compounds, 1.6% hits. AID 686970;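 note: NT is the 2HG producing partner of a matched IDH1 knockdown line; 0% = DMSO-treated cells and -100% = media-only wells without cells; nearly all actives have a fitted effect of over 55% in size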
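Fibrosarcoma NT cells, 750 per well in 5% FBS RPMI, were exposed to compound for 48 hours. Viability: CellTiter-Glo luminescence.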
KB-V1 cytotox: KB-V1 MDR subline cytotoxicity | AID 1347076 | 400,000 compounds, 3.4% hits | KB-V1 MDR cells viability, CellTiter-Glo, 72 h | Potency, µM (series often up to 46.1 µM), most hits filed as cytotoxic; note: nearly all actives have a fitted effect of over 60% in size
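Following 72 h at 37 degrees C with compound, KB-V1 cell viability was read by CellTiter-Glo luminescence, medium being phenol-red-free DMEM plus 10% FBS; concentration-response parameters came from normalized, curve-fitted qHTS data.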
DT40 TDP1 no CPT: qHTS for Inhibitors of human tyrosyl-DNA phosphodiesterase 1 (TDP1): qHTS in cells in absence of CPT | DT40 Tdp1-/- hTDP1 cells, no CPT, ATP luminescence, 48 h | Potency, µM (top dose mostly 46.2 µM), without a hit: at the highest dose activity change, negative = growth inhibition, hits mostly inhibitors | 420,000 compounds, 15% hits; note: nearly all actives have a fitted effect of over 55% in size
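Luminescent ATP content (CellTiter-Glo) served as the growth readout. Knockout chicken DT40 cells expressing human TDP1 were exposed to compounds without camptothecin for a minimum 48 hr at 37 °C.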
Numbers without * were called inactive. An excerpt weighted towards active compounds, which were near 19% of everything screened. Calls come from the whole dose curve; as a rule, active = well fitted curve in the direction sought with a large enough effect; inconclusive = small, poorly fitted or top-dose-only effect, or another doubt; inactive = no such curve, though single readings can be large; an effect the other way counts as inactive or inconclusive. Unless noted, % is set by controls: 0 for no effect and ±100 for the full control effect; potency is the fitted concentration of half-maximal effect.

Cc1nn(-c2ccccc2)nc1C(=O)Nc1cccc(C(=O)NC2CC2)c1 was read as HT1080 IDH1KD tx 5%, KB-3-1 cytotox inactive, TDP1 cell CPT inconclusive, HT1080NT lethal 6%, KB-V1 cytotox inconclusive and DT40 TDP1 no CPT 15µM*.
`Cc1cccc(NC2=C/C(=N/S(=O)(=O)c3cccs3)c3ccccc3C2=O)c1` gave HT1080 IDH1KD tx 3.3µM*, KB-3-1 cytotox inconclusive, TDP1 cell CPT 3.7µM*, HT1080NT lethal 4.6µM*, KB-V1 cytotox inconclusive and DT40 TDP1 no CPT 3.3µM*.
CCOc1ccc(NC(=O)C(=O)NCCc2sc(-c3ccc(C)cc3)nc2C)cc1 was read as KB-3-1 cytotox inactive and KB-V1 cytotox inactive.
For C#CCOc1ccc(/C=C2/C(=O)ON=C2C)cc1Cl the results were HT1080 IDH1KD tx -11%, KB-3-1 cytotox inactive, TDP1 cell CPT inconclusive, HT1080NT lethal -2%, KB-V1 cytotox inactive and DT40 TDP1 no CPT 18µM*.
`COc1ccccc1-c1cc(C(=O)Nc2cc(OC)c(OC)c(OC)c2)no1` gave KB-3-1 cytotox inconclusive, TDP1 cell CPT 0.52µM*, KB-V1 cytotox inconclusive and DT40 TDP1 no CPT 0.65µM*.
`COc1cccc(NC(=O)CSc2nc3ccccc3nc2N2CCCC2)c1` gave HT1080 IDH1KD tx inconclusive, KB-3-1 cytotox inconclusive, TDP1 cell CPT inconclusive, HT1080NT lethal -28%, KB-V1 cytotox inactive and DT40 TDP1 no CPT inconclusive.
CCCCNC(=O)Cn1c(SCc2cccc(F)c2)nc2ccncc21 was read as KB-3-1 cytotox inactive, TDP1 cell CPT inconclusive, KB-V1 cytotox inactive and DT40 TDP1 no CPT inconclusive.
For CCN(CC)CCNC(=O)c1ccc(-c2nc(CS(=O)(=O)c3ccc(C)cc3)c(C)o2)cc1 the results were KB-3-1 cytotox inactive, TDP1 cell CPT -10%, KB-V1 cytotox inactive and DT40 TDP1 no CPT -19%.
CCOc1ccc(NC(=O)C2CCCN(c3nc(C)cc(C)n3)C2)cc1 (configuration not stated) was read as HT1080 IDH1KD tx 5%, KB-3-1 cytotox inconclusive, TDP1 cell CPT inconclusive, HT1080NT lethal -1%, KB-V1 cytotox inconclusive and DT40 TDP1 no CPT -21%.
For CN(Cc1cccs1)c1ncnc2ccc(-c3ccc4cn(C)nc4c3)cc12 the results were KB-3-1 cytotox inconclusive and KB-V1 cytotox inactive.
Screening CCOc1ccc(NC(=O)C(=O)c2cc(C)n(-c3cc(C)cc(C)c3)c2C)cc1 returned KB-3-1 cytotox inactive, TDP1 cell CPT inconclusive, KB-V1 cytotox inactive and DT40 TDP1 no CPT 21µM*.
Screening O=S(=O)(c1ccccc1)N1CCC(O)(CSc2ccc(F)cc2)CC1 returned HT1080 IDH1KD tx 18µM*, KB-3-1 cytotox inconclusive, TDP1 cell CPT inconclusive, HT1080NT lethal -10%, KB-V1 cytotox inconclusive and DT40 TDP1 no CPT inconclusive.
For Cc1cc(C)c2nc(C(F)(F)F)nc(N3CCN(C(=O)c4ccco4)CC3)c2c1 the results were HT1080 IDH1KD tx 0%, KB-3-1 cytotox inactive, TDP1 cell CPT 26µM*, HT1080NT lethal -10%, KB-V1 cytotox 12µM* and DT40 TDP1 no CPT inconclusive.
`COC(=O)c1ccc(C2C=C(c3ccc(Cl)cc3)Nc3nc4ccccc4n32)cc1` (configuration not stated) gave KB-3-1 cytotox inactive, TDP1 cell CPT 9.2µM*, KB-V1 cytotox inactive and DT40 TDP1 no CPT 8.2µM*.
`CC(=O)c1ccc(NC(=O)CCCN2C(=O)/C(=C/C(C)=C/c3ccccc3)SC2=S)cc1` gave HT1080 IDH1KD tx 0%, KB-3-1 cytotox inconclusive, TDP1 cell CPT inconclusive, HT1080NT lethal 6%, KB-V1 cytotox 18µM* and DT40 TDP1 no CPT 23µM*.
CSc1ncc2c(n1)-c1cc(C)ccc1SC2 was read as HT1080 IDH1KD tx inconclusive, KB-3-1 cytotox inconclusive, TDP1 cell CPT 2.6µM*, HT1080NT lethal inconclusive, KB-V1 cytotox inactive and DT40 TDP1 no CPT 5.2µM*.
CCCc1cc(=O)oc2cc(C)cc(OCC(=O)N3CCC(C(N)=O)CC3)c12 was read as HT1080 IDH1KD tx 9%, KB-3-1 cytotox inactive, TDP1 cell CPT 15%, HT1080NT lethal 13%, KB-V1 cytotox inactive and DT40 TDP1 no CPT -2%.
CC(C)(C)c1ccc(C(=O)c2c[nH]c(C(=O)NCc3cccnc3)c2)cc1 was read as HT1080 IDH1KD tx -6%, KB-3-1 cytotox inconclusive, TDP1 cell CPT 18µM*, HT1080NT lethal -3%, KB-V1 cytotox inactive and DT40 TDP1 no CPT 16µM*.
`CCOC1=C2CN(S(=O)(=O)c3ccc(C)cc3)C(c3cccc(Cl)c3)CC2N(S(=O)(=O)c2ccc(C)cc2)C(c2ccncc2)C1` (configuration not stated) gave HT1080 IDH1KD tx -5%, KB-3-1 cytotox inconclusive, TDP1 cell CPT 15µM*, HT1080NT lethal 1%, KB-V1 cytotox inconclusive and DT40 TDP1 no CPT 16µM*.
`CCOC(=O)C(C)N1C(=O)S/C(=C/c2cc(C)n(-c3ccccn3)c2C)C1=O` (configuration not stated) gave HT1080 IDH1KD tx 0%, KB-3-1 cytotox inactive, TDP1 cell CPT inconclusive, HT1080NT lethal -4%, KB-V1 cytotox inconclusive and DT40 TDP1 no CPT 16µM*.
For COc1ccccc1CNC(=O)CSc1ncc(C(=O)Nc2ccccc2)c(=O)n1C the results were HT1080 IDH1KD tx -7%, KB-3-1 cytotox inconclusive, TDP1 cell CPT 16µM*, HT1080NT lethal -1%, KB-V1 cytotox inactive and DT40 TDP1 no CPT 15µM*.
